# Assay results published in the supplement of paper PMC6555819.
# Test system: RARg:RXRa (NR concentration 270 nM, RXRa partner concentration 90 nM)
# Assay: PBM binding z-score (relative to random genomic background probes); higher = stronger binding; sequences stand for … in GC…GCGATTGACAGCGTAGAATGAAGG
# Outline: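 On custom Agilent 4×180K arrays, double-stranded probes with 34-nt variable regions carried direct-repeat seeds, single-nucleotide variants, half-site ablations or random human genomic background. Ligand-free nuclear receptor dimers were applied for 1 h, and binding was read with antibodies against each partner (one per run). Binding z-scores come from regression-normalized fluorescence, with the random background probes as reference.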
row,Sequence,PBM binding z-score
1,GCAGACAGGTGAAACGCAGGTAGCTCAGGGTGGC,0.108
2,AGAATGAGGTTAGGATCAGGGAAACAGAATACAT,1.15
3,CAAACTAGGTCACCGGAAGGTCACAGTCCGCATG,8.31
4,TGAATCAGGTTAAAGATCAGGGAACGTGGCGTCG,0.805
5,ATCGAAAGGTCGAGGTGAGTAAAGAGAAAGGGAA,4.22
6,GCATATAGGTAATACCAGGTGAAAGTCCGATTGT,0.203
7,CCGACTGGGGCAGAAAGGTAACCATACCATCCGG,0.234
8,TCTTGTAGATCAACAGGAGGTTAAGAAAGATCGA,0.934
9,GCTGCTAGGTCAACTAATGGTCAGCTAAAGCTCG,5.28
10,GCGACTGGGGCAAGGCAGGTTACCATAAGGTTGG,0.436
11,ATATGTAGGTTAACGGGTCATTCAGTTTGCGCAT,3.21
12,GCTCGGAGAACAAGGTCAGAGCTTTGTCCGTAGA,2.39
13,CCTTACGGGTCCCGAGGTTATAGCACGACGAGCG,0.416
14,CCTTACGGGTCACGAGGTTATATCACGACGAGCG,6.16
15,GATCGGAGGACAAGGTCAGAGCTTTGTCCGTAGA,3.05
16,ATATGTAGGTTACATACGGGTCATTCAGGCTATG,4.44
17,GCAAACAGGTGAAACGCAGGTAACTCAGGGTGGC,0.796
18,TCTTGTAGATCAACAGGAGGTCAAGAAAGATCGA,4.04
19,TGAATGAGGTTAAAGATCAGGAAACGTGGCGTCG,2.53
20,GCTGCTATGTCAACTGATGGTCAGCTAAAGCTCG,0.506

row,Sequence,PBM binding z-score
1,TAGCCTAGTTCAGATCGGGCCAGTATACGCTATA,-0.0236
2,TCTTGTAGATCACCAGGAGGTTAAGAAAGATCGA,1.15
3,TGAATGAGGTTAAAGATCAGGGATCGTGGCGTCG,2.25
4,TAGCCTAGGTCAGATCTGGCCAGTATACGCTATA,2.73
5,TAGCCTAGGTCATGGGCCACTATACCACGCGAAC,4.38
6,GCTGCTAGGTCAACTGATGGACAGCTAAAGCTCG,4.45
7,CGTCCAAGGTCATAGGACGTCAGTGAAGACAGAT,5.58
8,CGTGCAAGGTCAAGGTCAGTGAAAGAGACTCGAA,6.85
9,ACTTACGGGTCAACGTGGTTATAGCACGCGTATA,5.25
10,ACTAGCAGGCCAACGGTCACTCAAGATTAGTCCG,0.906
11,ATCGAAAGGTCGTAGGTGAGTATACCCACCCGAA,4.48
12,CCAACTGGGCCATCAGGTCATTGATATCAACGTT,2
13,CGTCCAAGGTCATAGGCGGTCAGTGAAGACAGAT,6.05
14,CCGACTAGGTTATGGGGCATTCAGGCAACGGTGA,0.358
15,TTACCAAGGTGGAAGGTCGTTGATGCACGCCTTG,0.595
16,CGTACAAGGTCAGCAGGTCAGTGAAAGCGACGTG,6.42
17,CCTACTGGGCCATAAAGGTCATTGATGCCGATAA,4.52
18,ATCGAAAGGTCGAAGGTGAGTAAACCCACCCGAA,4.43
19,AGTCAAAATTCAGGACGAGGTAACGTAAAGCACG,0.203
20,GATACATGGTCAGCTAGAGGCCAGAGTATGGAAA,1.39
